This is an account of results in PubChem BioAssay (NCATS).

Several values for one entry are separate records, joined by “and”; a condition that tells them apart may be missing. Equal entries are not always repeated. Records with an inconclusive call do not appear. Values without a mark were called inactive. Activity calls are given as the source filed them. Calls come from the whole dose curve; as a rule, active = well fitted inhibition curve with a large enough effect; inconclusive = small, poorly fitted or top-dose-only effect; inactive = flat fitted curve, though single readings scatter.
% is set by controls: 0 for no effect and ±100 for the full control effect; potency is the fitted concentration of half-maximal effect.

This assay has as its system CRL-7250. Nature of the assay: Cytotoxic Profiling of Annotated Libraries Using Quantitative High-Throughput Screening (AID 1296008). Note: nearly all actives have a fitted effect of over 60% in size. The conditions noted are these: Five cell lines viability, CellTiter-Glo ATP luminescence, 48-72 h; max response: hits give low values. In a few lines: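 Cells exposed to compounds for 48 or 72 hr at 37 degrees Celsius. Viability read as ATP-coupled luminescence with CellTiter-Glo after 10 min at room temperature.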
(In general: ATP-based viability assays read luminescence as a measure of living cells.)
For the compound `O=c1c2ccccc2nc2n1CCc1c-2[nH]c2ccccc12`, the max response is 3.31%. Consider `CC1(C)CC(=O)c2c(C(F)(F)F)nn(-c3ccc(C(N)=O)c(NC4CCC(OC(=O)CN)CC4)c3)c2C1` (stereo unspecified), for which the Potency is 469 nM (active) and 231 nM (active).

As for `NC(=O)c1cccc2cn(-c3ccc([C@@H]4CCCNC4)cc3)nc12`, the max response is -21.5% and 4.62%. Regarding `C=CC(=O)Nc1cccc(Oc2nc(Nc3ccc(N4CCN(C)CC4)cc3)ncc2Cl)c1`, the Potency was 4.18 µM (active) and 920 nM (active). Still for that read-out and setting: under `Cn1cc(-c2[nH]c3cc(NC(=O)[C@H](N)C4CCCCC4)cc4c3c2C=NNC4=O)cn1` stands 1.87 µM (active) and 2.59 µM (active); under `c1ccc2c(CCNc3ccc(Nc4ccncc4)cc3)c[nH]c2c1`, 10.5 µM (active); under `COc1cc2c(Oc3ccc(NC(=O)C4(C(=O)Nc5ccc(F)cc5)CC4)cc3F)ccnc2cc1OCCCN1CCOCC1`, 10.5 µM (active) and 8.2 µM (active). As to `CC(=O)OCCN1C(=O)c2c(C)nc3ccc(S(=O)(=O)N4CCOCC4)cc3c2C1=O`, the max response was -12.8%. With `CC(C)=CCCC(C)=CCCC(C)=CCSc1ccccc1C(=O)O`, the Potency was 0.148 µM (active). Regarding `C[C@@H]1CN(CC(=O)Nc2ccc3c(c2)Cc2cccc(-c4cc(=O)cc(N5CCOCC5)o4)c2S3)C[C@H](C)O1`, the max response was -2.3%. Consider `C[C@@H](Oc1cc(-c2cnn(C3CCNCC3)c2)cnc1N)c1c(Cl)ccc(F)c1Cl`, for which the Potency is 11.8 µM (active) and 20.6 µM (active) and 23.1 µM (active).

Consider `CCn1nnc2c(N3CCOCC3)nc(-c3ccc(NC(=O)Nc4ccc(C(=O)N5CCN(C)CC5)cc4)cc3)nc21`, for which the Potency was 0.0651 µM (active).

For the compound `C[C@@]12O[C@@H](C[C@]1(O)CO)n1c3ccccc3c3c4c(c5c6ccccc6n2c5c31)CNC4=O`, the Potency is 0.0833 µM (active). `COc1cc2c(Oc3ccc(-c4cnc(Nc5ccc(F)cc5)n(C)c4=O)cc3F)ccnc2cc1OCCCN1CCOCC1`: the Potency is 13.2 µM (active). For `NC(=O)Nc1cc(-c2cccc(F)c2)sc1C(=O)N[C@H]1CCCNC1`, the Potency is 4.69 µM (active) and 2.06 µM (active).

With `CN(C)CCCN=c1c2ccccc2n(C)c2[nH]c(=O)n(C)c(=O)c12`, the Potency was 11.8 µM (active). Still for that read-out and setting: under `CN(C)Cc1c(C(=O)NCCOc2ccc(C(=O)NO)cc2)oc2ccccc12` stands 4.69 µM (active) and 4.61 µM (active).

Consider `Cc1c(CN2CCN(S(C)(=O)=O)CC2)sc2c(N3CCOCC3)nc(-c3cnc(N)nc3)nc12`, for which the Potency is 166 nM (active) and 259 nM (active). `C=CC(=O)Nc1cccc(Oc2nc(Nc3ccc(N4CCN(C)CC4)cc3OC)ncc2Cl)c1`: the max response was -21.1%.

As for `CC(C)(C)OC(=O)Nc1ccc(-c2cc(C(=O)NCCCCCCC(=O)NO)no2)cc1`, the Potency is 16.6 µM (active).

In the case of `Cc1nc(Nc2n[nH]c3c2CN(C(=O)N[C@H](CN(C)C)c2ccccc2)C3(C)C)c2sccc2n1`, the Potency was 1.18 µM (active) and 130 nM (active). With `Cc1[nH]c2ccccc2c1CCNCc1ccc(C=CC(=O)NO)cc1`, the Potency is 1.05 µM (active).

Turning to `O=C(Nc1ncc(-c2cc(C(F)F)nn2-c2c(Cl)cccc2Cl)s1)C1CC1`, the Potency was 1.48 µM (active) and 3.66 µM (active). Still for that read-out and setting: under `CC[C@@]1(O)C(=O)OCc2c1cc1n(c2=O)Cc2cc3cc(O)ccc3nc2-1` stands 1.3 µM (active) and 1.48 µM (active); under `CC(NCc1ccc2c(c1)nc(NC(=O)c1ccc(-c3cn[nH]c3)s1)n2CC(C)(C)O)C(C)(C)C` (stereo unspecified), 0.296 µM (active). Regarding `NC1(Cc2ccc(Cl)cc2)CCN(c2ncnc3[nH]ccc23)CC1`, the Potency was 13.2 µM (active). Turning to `CN1CCN(Cc2ccc(NC(=O)Nc3ccc(Oc4cc(NC(=O)C5CC5)ncn4)cc3)cc2C(F)(F)F)CC1`, the Potency was 418 nM (active) and 1.3 µM (active).

Regarding `CN(C)CC=CC(=O)Nc1cc2c(Nc3ccc(F)c(Cl)c3)ncnc2cc1O[C@H]1CCOC1`, the Potency is 3.32 µM (active).

In the case of `CC(C)(C)c1cc(NC(=O)Nc2ccc(-c3cn4c(n3)sc3cc(OCCN5CCOCC5)ccc34)cc2)no1`, the max response is -10.2% and -19.2%. Take `COc1ccc(C=Cc2cc(OC)c(OC)c(OC)c2)cc1O`: the max response is -82.4%. For `CN1CC[C@@H](c2c(O)cc(O)c3c(=O)cc(-c4ccccc4Cl)oc23)[C@@H](O)C1`, the Potency is 0.166 µM (active).
